Shown are actives, neighbours in structure and some others; about 6.2% of the full set was active somewhere.
HCMV inh: human cytomegalovirus inhibition; activity change, negative = inhibition, % at 57.5 µM; actives 4.5% (n = 410,000); AID 1259415; HFF cells, HCMV-luciferase reporter, 72 h; hits give low values; in the data active = activity change below about -60%; inconclusive = no clear call, values can overlap the other calls; inactive = above about -39%
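Cell-based, HFFs, 1000 cells/well, 16 h 37C; cpds in DMSO + HCMV-luc, MOI 1 PFU/cell; 72 h 37C; OneGlo luminescence after 5 min RT; norm. to buffer vs Salinomycin 10uM.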
LASV entry inh: Lassa virus entry inhibition; Potency, µM (top dose mostly 37.9 µM), for the others: top-dose activity change, negative = inhibition, usual class: inhibitors; actives 1.2% (n = 300,000); Lassa virus pseudotype entry inhibition, cell reporter; calls by dose curve; tested in HEK293 cells; also: potency is read from the fitted curve at half-maximal effect; nearly all actives have a fitted effect of over 50% in size
FMDV inh: blocks foot and mouth disease virus; FMDV antiviral cell-based qHTS; Potency, µM (top dose mostly 57.9 µM), without a hit: at the top dose activity change, negative = inhibition, usual class: inhibitors; actives 1.2% (n = 410,000); calls by dose curve; tested in HEK293T cells; also: read-out not given here; potency is read from the fitted curve at half-maximal effect; nearly all actives have a fitted effect of over 45% in size
Marburg entry inh: blocks Marburg virus binding to or entry into cells; AID 540276; actives 1.8% (n = 300,000); Marburg virus pseudotyped entry inhibition, cell reporter; Potency, µM (series often up to 37.8 µM), for inactives: at the top dose activity change, negative = inhibition, actives largely listed as inhibitors; calls by dose curve; tested in HEK293 cells; also: potency is read from the fitted curve at half-maximal effect
Starred values were filed as active, the others as inactive; ? = inconclusive; . = no result given; + = active, no number; [ ] = another dose, or the depositor's remark. % is scaled to controls: 0 for no effect and ±100 for the full control effect.

SMILES	HCMV inh	LASV entry inh	FMDV inh	Marburg entry inh
CCOC(=O)N1CCC(NC(=O)CCc2c(C)nc3c(c(C)nn3C(C)(C)C)c2C)CC1	-73*	?	?	?
CC(C)(C)n1nnnc1C(c1ccc(Cl)cc1)N1CCCc2ccccc21 (stereo unspecified)	8	11%	-14%	?
COc1ccc(Nc2nccc3c2cc(-c2ccccc2OC)n3C)cc1	-67*	.	.	.
Cc1cc([N+](=O)[O-])ccc1-c1ccc(/C=N/NC(=O)c2ccc(Br)o2)o1	-89*	.	?	.
Cc1ccc(CNC(=O)C(=O)NCC(c2cccnc2)N2CCN(c3ccccc3F)CC2)cc1 (stereo unspecified)	-72*	?	-20%	.
CCC(=O)C1=C(c2ccc(Cl)cc2)N(C(=O)CC)n2c(C)nnc2S1	-99*	0%[46.1 µM]	0%	.
O=C(CN1CCC(c2nc3ccccc3s2)CC1)NCc1cccs1	-94*	?	16µM*	?
O=C(NCCc1ccncc1)c1ccc2nc(Cc3cccc(Cl)c3)oc2c1	-70*	6%	-27%	-9%
Cc1ccc(NC(=O)CC2CS(=O)(=O)CC2CC(=O)Nc2ccc(C)c(C)c2)cc1C (stereo unspecified)	54	?	-10%	5%
Cc1c(N=Nc2c(-c3ccc([N+](=O)[O-])cc3)[nH]n(C(N)=S)c2=O)cccc1[N+](=O)[O-]	-96*	?	?	2.8µM*
O=C1C(c2ccc(F)cc2)N(CCc2ccc(Cl)cc2)C(=O)CN1C1CCCCC1 (stereo unspecified)	?	26%[46.1 µM]	-21%	.
CN1C(=O)c2ccc(C(=O)Nc3cccnc3)cc2C1=O	-7	?	2%	-10%[46.1 µM]
Cc1cc(C)c(S(=O)(=O)ON2C(=O)c3ccccc3C2=O)cc1C	-81*	-28%	25µM*	?
COC(=O)CCC(C)C1CCC2C3CC[C@H]4CC(O)CC[C@@]4(C)C3CC(O)[C@]12C (stereo partly specified)	.	.	-6%	.
COc1ccc2oc(=O)c(C(=O)Nc3cccc(C(=O)O)c3)cc2c1	107	4%[46.1 µM]	?	2.8µM*
C=CCN=C1SC(C)(C)C(=O)N1S(=O)(=O)c1ccc(C)cc1	-1	-18%	-3%	-26%[46.1 µM]
O=c1[nH]c(C2CCN(S(=O)(=O)c3ccccc3F)CC2)nc2c1nnn2Cc1ccc(OC(F)(F)F)cc1	8	.	-11%	.
COc1ccc(/C=N/Nc2nnc(Cc3ccc(OC)c(OC)c3)c(=O)[nH]2)cc1	-68*	-3%	-1%	-52%
Cc1nn(CCCC(=O)NC(C)c2ccccc2)c(=O)c2nn(-c3ccccc3)c(C)c12 (stereo unspecified)	-7	.	-17%	.
COc1ccc(Cc2nc3ccc(C(=O)N(C)Cc4nccs4)cc3o2)cc1OC	-65*	.	0%	.
CCOC(=O)C1=C(CNCCOc2ccc(OC)cc2)NC(=O)NC1c1ccc2c(c1)OCO2 (stereo unspecified)	24	-16%	-16%	0%[46.1 µM]
O=C(COC(=O)C12CC3CC(CC(O)(C3)C1)C2)Nc1ccc(OC(F)F)cc1	.	16%	28%	0%
Cc1cc(C(=O)COC(=O)c2cccnc2Cl)c(C)n1CC1CCCO1 (stereo unspecified)	8	.	?	.
CC1=C(C(=O)N2CCOCC2)C(c2ccc(Br)cc2)NC(=S)N1c1ccccc1 (stereo unspecified)	30	15%	70%	9%[46.1 µM]
O=C(O)c1ccc(OCCCCCCOC2CCCCO2)cc1 (stereo unspecified)	-3	14%[46.1 µM]	-11%	4%[46.1 µM]
SMILES	HCMV inh	LASV entry inh	FMDV inh	Marburg entry inh
CCOC(=O)c1ccc(NC(=O)COc2ccc(CNCCO)cc2OCC)cc1	0	.	-8%	10µM*
COc1ccccc1OCC(=O)Nc1cccc(-c2nnc(-c3ccco3)o2)c1	121	?	-17%	6.3µM*
CCOc1ccc(S(=O)(=O)N2CCN(C(=O)c3cc(S(=O)(=O)N4CCOCC4)ccc3C)CC2)cc1	-2	-4%	-28%	-6%
CN(/N=C/c1ccc(Cl)cc1Cl)c1ncc(Cl)cc1C(F)(F)F	12	.	-1%	.
COc1ccc2cc(S(=O)(=O)N3CCCCC3)ccc2c1S(=O)(=O)N1CCCCC1	-72*	-21%	?	?
CC(=O)c1c(C)n(-c2cccc(C)c2)c2ccc(OC(=O)COc3ccccc3)cc12	-63*	-13%[46.1 µM]	0%	-17%[46.1 µM]
CCC(NC(=O)c1ccc2nc(Cc3ccc(OC)cc3)oc2c1)c1ccncc1 (stereo unspecified)	+	.	20µM*	.
COc1cc(/C=N/N=C(N)N)ccc1OCc1ccc(Cl)cc1	-102*	?	-45%	18µM*
CCN(CC)CCNC(=O)CSc1c2c(nc3cc(Cl)ccc13)CCCC2	-99*	.	?	.
Cc1ccc(-c2csc(NC(=O)c3ccc(Br)cc3)c2C(=O)O)cc1	-95*	?	8%	1.3µM*
CN(C)S(=O)(=O)c1ccc(/C(O)=C2/C(=O)C(=O)N(Cc3cccnc3)C2c2ccco2)cc1 (stereo unspecified)	-67*	27%	-18%	15%
CCCCCCOC(=O)C(C#N)c1nc2ccccc2nc1N1CCOCC1 (stereo unspecified)	-38	-20%	0%	3%
CCc1ccc(NC(=O)c2ccc(F)c(S(=O)(=O)N(CC)c3ccccc3)c2)cc1	-10	?	?	?
Fc1ccccc1-c1nc(NCc2ccccc2)c2ccccc2n1	-24	1%	-11%	-6%[46.1 µM]
COc1cccc(CCNC(=O)c2cc(COc3ccc(C)c(C)c3)on2)c1OC	61	.	21%	.
Cc1cccc(-c2cc(C(=O)N/N=C/c3cccnc3)c3ccccc3n2)c1	9	-9%[46.1 µM]	5%	?
O=S(=O)(c1ccc(NC(=S)NCCC(c2ccccc2)c2ccccc2)cc1)N1CCOCC1	-99*	3.5µM*	?	10µM*
CCCCN1C(=O)C(CC(=O)NC2CCCC2)CC(C(=O)N2CCOCC2)=C1C (stereo unspecified)	11	.	40µM*	.
COc1ccccc1NS(=O)(=O)c1cccc(C(=O)N/N=C/c2ccc3c(c2)OCCO3)c1	-63*	10%	11%	0%
O=S(=O)(Cc1ccccc1)c1cnc2ccccc2n1	-33	-13%	11µM*	-14%
Cc1nnsc1C(=O)N/N=C/c1ccc(OC(F)(F)F)cc1	-61*	?	22%	4%[46.1 µM]
CCN(CC)CCn1c(=N)n(CCOc2ccccc2)c2ccccc21	?	21µM*	?	4.1µM*
Cc1cc(C)c(OCC(=O)Nc2cccc(NC(=O)c3ccco3)c2)c(Br)c1	-76*	-12%	?	?
CCOC(=O)Cc1csc(Nc2ccc(Cl)cc2)n1	-72*	.	13%	.
Cc1cc(C)cc(N2C(=O)NC(=O)/C(=C\C=C\c3ccco3)C2=O)c1	-99*	?	14µM*	?
O=C1C(c2cc(=O)c3ccccc3[nH]2)=C(O)c2ccccc21	13	?	-12%	5.6µM*
CCOC(=O)[C@@H]1[C@H]2COc3cc(OC)ccc3[C@H]2N2C(=O)N(c3ccc(C)cc3)C(=O)[C@@]12C	-75*	.	-23%	.
CSc1ccc(CN2C(=O)C(C)Sc3ccc(C(C)=O)cc32)cc1 (stereo unspecified)	11	.	?	.

Bioassay records (PubChem BioAssay)
